Screening data from PubChem BioAssay.
An excerpt weighted towards active compounds, which were near 3.7% of everything screened.
VDR inhibitor = blocks the human vitamin D receptor. P11473. VDR-SRC2-3 peptide fluorescence polarization, 2 h. Potency, µM, for the others: max response, negative = inhibition, actives largely listed as inhibitors. hit rate 0.93% among 400,000. AID 504847; also: potency is read from the fitted curve at half-maximal effect; % is scaled to controls: 0 for no effect and ±100 for the full control effect
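Compounds are added to VDR with labelled SRC2-3 coactivator peptide and held 2 h at room temperature. Inhibition of the VDR–peptide interaction is then read as a change in fluorescence polarization.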
TCR activator = T cell receptor activation; 330,000 tested, under 10 active; primary human leukocytes, anti-CD3, IL-2 HTRF, 48 h; Potency, µM (doses to about 9.22 µM), without a hit: top-dose activation of IL-2 secretion, actives largely listed as activators; AID 504894; also: % of control where 0% means no effect
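48 hr co-incubation of compounds, a-CD3 beads and primary human leukocytes; IL-2 quantified homogeneously by HTRF with anti-IL-2 K and d2 conjugates.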
PI5P4K alpha inh = inhibitors of human PI5P4K alpha; max response, %; hit rate 1.2% among 330,000; PI5P4Kalpha enzyme, ADP-Glo luminescence, 60 min; active compounds read low; P48426; active = max response of -50% or lower; inconclusive = between -30% and -50%; inactive = -30% or higher; also: value at the top dose of about 77 µM; % is scaled to controls: 0 for no effect and ±100 for the full control effect
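qHTS, 1536-well: enzyme/substrate mix, compound by pin tool, 5 microM ATP final; RT 60 min; ADP-Glo reagents 1 (45 min) then 2 (30 min); luminescence.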
FEN1 inhibitor = human FEN1 inhibition. Potency, µM (series often up to 114 µM), without a hit: top-dose activity change, negative = inhibition, usual class: inhibitors. AID 588795. hit rate 0.35% among 390,000. P39748. Recombinant FEN1 flap cleavage, fluorescence, 15 min; also: potency is read from the fitted curve at half-maximal effect; % is scaled to controls: 0 for no effect and ±100 for the full control effect; nearly all actives have a fitted effect of over 65% in size
Target sequence (P39748 whole entry, looked up): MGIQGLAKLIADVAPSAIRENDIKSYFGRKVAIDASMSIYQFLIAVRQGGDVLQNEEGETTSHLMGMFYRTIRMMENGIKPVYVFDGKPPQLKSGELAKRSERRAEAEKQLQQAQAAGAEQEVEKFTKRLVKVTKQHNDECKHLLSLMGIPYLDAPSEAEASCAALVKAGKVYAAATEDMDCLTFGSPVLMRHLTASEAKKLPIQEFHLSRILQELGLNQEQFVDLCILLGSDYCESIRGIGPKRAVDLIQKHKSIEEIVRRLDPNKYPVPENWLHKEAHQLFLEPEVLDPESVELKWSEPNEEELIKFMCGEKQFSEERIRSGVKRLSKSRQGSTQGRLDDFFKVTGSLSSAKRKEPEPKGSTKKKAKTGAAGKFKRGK
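Read-out was taken twice, immediately and after 15 min, following addition of 50 nM substrate to 10 nM FEN1 that had sat with test compound for 15 min at room temperature. Curves came from a four-parameter Hill model.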
PLK1 PBD block = PLK1 (human) polo-box domain binding inhibition; P53350; Plk1 PBD binding of FITC phosphopeptide, fluorescence polarization; Potency, µM, without a hit: max response, negative = inhibition, actives largely listed as inhibitors; hit rate 2.8% among 360,000; AID 720504; also: potency is read from the fitted curve at half-maximal effect; series mostly up to about 57 µM; % is scaled to controls: 0 for no effect and ±100 for the full control effect; nearly all actives have a fitted effect of over 65% in size
WRN inhibitor = WRN helicase (human) inhibition | hit rate 0.46% among 360,000 | Q14191 | Potency, µM (series often up to 114 µM), for inactives: top-dose activity change, negative = inhibition, usual class: inhibitors | WRN helicase unwinding, fluorescent forked duplex, kinetic; also: potency is read from the fitted curve at half-maximal effect; % is scaled to controls: 0 for no effect and ±100 for the full control effect; nearly all actives have a fitted effect of over 55% in size
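Primary qHTS, 1536-well format. 20 nM WRN + compound, 15 min RT; start with 100 nM forked fluorophore/quencher duplex, 2 mM ATP (final); kinetic read ex 525/em 598 nm.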
* hit, by the source's call; u = inconclusive; x = no result shown; ! = a repeat was not active; [ ] = dose if it differs, or a comment. Unless noted, calls follow the shape of the dose curve; as a rule, active = well fitted curve in the direction sought with a large enough effect; inconclusive = small, poorly fitted or top-dose-only effect, or another doubt; inactive = no such curve, though single readings can be large; an effect the other way counts as inactive or inconclusive.

SMILES	VDR inhibitor	TCR activator	PI5P4K alpha inh	FEN1 inhibitor	PLK1 PBD block	WRN inhibitor
COc1ccc(N=C2S/C(=C\c3ccco3)C(=O)N2CC(C)C)cc1	19%	-1%	-12	-5%	-6%	9%
O=C(CSC1=NS(=O)(=O)c2cc(F)ccc2N1)Nc1ccccc1	-8%	-1%	0	0%	-10%	-2%
CCCCC[C@H](O)/C=C/[C@H]1C(=O)C[C@H](O)[C@@H]1C/C=C\CCCC(=O)O	3%	x	x	x	x	x
Cc1cccc(C)c1Nc1nnc(SC/C(O)=C(\C#N)c2nc3ccccc3[nH]2)s1	8%	-2%[46.1 µM]	-68*	-10%	-19%	-29%
Cc1ccc(CCNC(=O)c2c(C)oc3ncnc(N4CCOCC4)c23)cc1	13%	x	x	0%	x	x
Cc1nc2c(C)cccc2cc1C(=O)N/N=C/c1ccc(C(=O)O)cc1	-7%	0%	10	-1%	30µM*	-4%[57.1 µM]
COc1ccc2c(c1)OC(=O)CC2c1ccc2c(c1)OCO2 (configuration not stated)	-2%	x	x	x	x	x
Cc1ccc2nc(N(Cc3cccnc3)C(=O)COc3ccccc3)sc2c1	10%	x	x	13%	x	x
Clc1ccccc1-c1nn2c(COc3ccccc3)nnc2s1	-9%	x	x	0%	u	-6%
CCN1CCC(N(Cc2ccc(F)cc2)C(=O)Nc2cccc(C(F)(F)F)c2)CC1	6%	x	x	-4%	x	x
Cc1ccc(-c2csc(-c3cc4c([nH]c3=O)CC(c3ccccc3)CC4=O)n2)cc1 (configuration not stated)	3%	x	x	-4%	x	x
CCOC(=O)c1c(C)[nH]c(C)c1S(=O)(=O)N1CCCC(C(=O)N2CCN(c3ccccc3F)CC2)C1 (configuration not stated)	7%	x	x	-6%	x	x
COC(=O)C1(C(=O)OC)CC(CO)C(=O)[C@H]1c1ccccc1 (some centres not stated)	3%	x	x	x	x	x
Cc1ccc(NC(=O)CCC(=O)OCc2ccc(Br)cc2)cc1	-27%	3%[46.1 µM]	6	6%	27µM*	-2%
O=c1cc(-c2ccccc2)[nH]c2cc(Cl)ccc12	79µM*!	13%	1	4%	-4%	-12%[57.1 µM]
CN(C)c1ccc(/C=C/c2cccc3cc4ccccc4nc23)cc1	x	x	x	79µM*	x	x
Cc1ccc(C(=O)Nc2ccc3c(c2)OCO3)o1	-5%	6%	-24	-3%	12µM*	9%
CC1CC(=O)c2c(cc3c(-c4c(O)cc(O)c5c(O)c6c(cc45)OC(C)CC6=O)c(O)cc(O)c3c2O)O1 (configuration not stated)	u	-6%	-80*	14µM*	27µM*	u
COC(=O)C1=C(C)NC(=O)NC1c1ccc(-c2ccc(F)cc2)o1 (configuration not stated)	u	1%	-14	-2%	5%	-8%
O=C1CN(c2ccccc2)C(=S)N1C(=O)c1ccc(Br)cc1	u	0%	-27	-4%	24µM*	7%
CC(C)(C)C1CCc2c(C(=O)N/N=C/c3cccs3)csc2C1 (configuration not stated)	10%	-2%	x	-4%	-1%	-9%
Cc1ccc(-c2nc3ccc(C(=O)O)cc3nc2-c2ccc(C)cc2)cc1	-6%	-2%	x	-5%	30µM*	-2%
Cc1cc(C)nc(NS(=O)(=O)c2ccc(NC(=O)c3cc(-c4ccccc4)nc4ccccc34)cc2)n1	15%	-2%[46.1 µM]	-13	14%	-25%	-7%[11.6 µM]
COc1ccc(CNC(=O)Nc2ccc(OC)cc2)cc1	8%	3%	x	3%	-4%	-4%
Cc1ccc(N2CCN(C(=O)c3cc4cc5ccc(C)cc5nc4s3)CC2C)cc1 (configuration not stated)	1%	x	x	-2%	x	x
CC(C(=O)N1CCCCC1)N(C)CC(=O)Nc1ccc(Cl)cc1 (configuration not stated)	u	-3%	-22	u	12µM*	3%
O=C(CSc1nc(-c2ccc(F)cc2)nc2c1Cc1ccccc1O2)Nc1ccc(C(=O)O)cc1	-14%	3%	-28	u	15µM*	u
Cc1ccc(NC(=O)c2nc(S(=O)(=O)Cc3ccc(F)cc3)ncc2Cl)cc1C	-30%	x	x	14%	x	x
CC(=O)N[C@@H](CC(C)C)C(=O)N[C@@H](CCCNC(=N)N)C(=O)N[C@@H](Cc1cnc[nH]1)C(=O)N[C@@H](Cc1ccc(O)cc1)C(=O)N[C@@H](CC(C)C)C(=O)N[C@@H](CC(N)=O)C(=O)N[C@@H](CC(C)C)C(=O)N[C@@H](CC(C)C)C(=O)N[C@H](C(=O)N[C@@H](CCCNC(=N)N)C(=O)N[C@@H](CCC(N)=O)C(=O)N[C@@H](CCCNC(=N)N)C(=O)N[C@@H](Cc1ccc(O)cc1)C(N)=O)[C@@H](C)O	6%	x	x	x	x	x
